50 compounds from PubChem BioAssay AID1835 (Johns Hopkins Ion Channel Center, 2009) can be followed below.

The campaign covered roughly 2,400 compounds. About 750 (31%) were called active. The list shows a part of the results. Values without a mark were called inactive.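 The calls were made as follows: active = median signal gain over dofetilide-blocked control wells reaching their mean plus 3 SD, so readout 1 at least 0; inactive = the rest.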

Chain of Voltage-gated inwardly rectifying potassium channel KCNH2 (Homo sapiens) (Q12809 whole entry, looked up): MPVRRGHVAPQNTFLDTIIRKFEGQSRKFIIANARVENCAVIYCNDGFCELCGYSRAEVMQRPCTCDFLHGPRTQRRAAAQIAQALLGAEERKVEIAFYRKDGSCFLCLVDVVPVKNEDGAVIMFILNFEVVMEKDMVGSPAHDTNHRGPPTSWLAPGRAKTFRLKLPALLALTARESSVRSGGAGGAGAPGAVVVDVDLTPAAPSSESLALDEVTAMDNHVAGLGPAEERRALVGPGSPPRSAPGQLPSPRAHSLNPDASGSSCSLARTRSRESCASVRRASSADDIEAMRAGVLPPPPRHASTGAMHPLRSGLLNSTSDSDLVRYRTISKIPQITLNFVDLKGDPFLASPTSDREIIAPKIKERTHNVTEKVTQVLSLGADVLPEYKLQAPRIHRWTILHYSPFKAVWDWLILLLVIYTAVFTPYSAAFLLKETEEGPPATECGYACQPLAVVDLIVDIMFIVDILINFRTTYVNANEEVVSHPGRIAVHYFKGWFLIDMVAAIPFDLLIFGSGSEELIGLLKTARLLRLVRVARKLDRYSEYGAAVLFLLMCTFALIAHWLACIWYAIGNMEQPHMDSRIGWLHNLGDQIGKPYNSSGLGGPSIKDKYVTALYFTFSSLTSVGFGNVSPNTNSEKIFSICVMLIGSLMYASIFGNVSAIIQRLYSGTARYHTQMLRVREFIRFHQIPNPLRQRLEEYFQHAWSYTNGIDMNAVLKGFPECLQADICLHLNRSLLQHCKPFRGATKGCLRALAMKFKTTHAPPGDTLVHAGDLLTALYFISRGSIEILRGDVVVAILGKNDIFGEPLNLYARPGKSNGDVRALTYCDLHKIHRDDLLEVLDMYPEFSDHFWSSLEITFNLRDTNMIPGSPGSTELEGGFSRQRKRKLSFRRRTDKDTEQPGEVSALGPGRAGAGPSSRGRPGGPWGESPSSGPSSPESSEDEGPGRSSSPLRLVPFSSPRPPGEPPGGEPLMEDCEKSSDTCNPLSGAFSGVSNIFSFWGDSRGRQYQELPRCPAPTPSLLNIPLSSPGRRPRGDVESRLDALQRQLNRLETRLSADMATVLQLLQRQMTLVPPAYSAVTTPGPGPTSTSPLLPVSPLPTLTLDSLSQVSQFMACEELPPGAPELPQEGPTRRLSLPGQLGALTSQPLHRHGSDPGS

This assay concerns the target Voltage-gated inwardly rectifying potassium channel KCNH2 (Homo sapiens) (UniProt Q12809). The experiment in a line: hERG protection against dofetilide inhibition, confirmation, cell-based, thallium flux, duplicate retest, dofetilide IC70 (AID 1835). To be noted: hERG cell line, FluxOR thallium flux, dofetilide-blocked; at 10 µM; stronger effect = higher value. In general terms: The hERG channel carries a current that helps repolarise heart muscle cells.
Turning to `O=C(CN1CCN(c2ccccc2O)CC1)NC(=O)NCc1ccco1`, the activity increase over dofetilide control, less the hit threshold is -17%.

As for `COc1ccc(-n2c(O)c(/C=C3\C=Nc4ccccc43)c(=O)[nH]c2=O)cc1`, the activity increase over dofetilide control, less the hit threshold is 21% (active).

As to `COc1cc(C(=O)NCCNc2nc3cc(C)ccc3cc2C#N)cc(OC)c1OC`, the activity increase over dofetilide control, less the hit threshold is -2%.

`COc1ccc(CN2CCn3ncc(C(=O)Nc4ccccc4)c3C2=O)cc1`: the activity increase over dofetilide control, less the hit threshold was -16%.

As for `O=C(Nn1cnnc1)c1ccncc1`, the activity increase over dofetilide control, less the hit threshold was -14%.

For `O=C1c2ccccc2C(=O)N1c1cccnc1`, the activity increase over dofetilide control, less the hit threshold is -12%.

For the compound `Cc1nc(NCCc2ccc(S(N)(=O)=O)cc2)c2c(C)c(C)sc2n1`, the activity increase over dofetilide control, less the hit threshold is 2% (active).

On to `C=CCn1c(O)c(N=NC(=S)Nc2ccccc2F)c2cc(S(=O)(=O)N3CCOCC3)ccc21`, for which the activity increase over dofetilide control, less the hit threshold was 0%.

Regarding `O=S(=O)(NC(=S)NC1CCCCC1)c1ccc(Br)cc1`, the activity increase over dofetilide control, less the hit threshold is 12% (active).

Consider `Oc1c(Br)cc(Cl)cc1C=Nc1ccccc1Br`, for which the activity increase over dofetilide control, less the hit threshold is 9% (active).

For `CCC(c1nnc(SCC(=O)NCCc2ccc(Cl)cc2Cl)o1)N(C)C` (stereo not given), the activity increase over dofetilide control, less the hit threshold was -16%.

As for `COc1cccc(OC)c1OCCOCCN1CCN(C)CC1`, the activity increase over dofetilide control, less the hit threshold is -17%.

`O=C(O)/C=C/C(=O)Nc1ccc(OC(F)(F)F)cc1`: the activity increase over dofetilide control, less the hit threshold is -3%.

With `CCCOc1ccc(C(=O)NNC(=S)NC(=O)c2cccs2)cc1`, the activity increase over dofetilide control, less the hit threshold was -44%.

As for `CCc1cc(=O)[nH]c(SCc2ccc(C)cc2)n1`, the activity increase over dofetilide control, less the hit threshold was -11%.

`O=C(NC(=S)Nc1nc2ccccc2s1)c1cccs1`: the activity increase over dofetilide control, less the hit threshold was 52% (active).

`C=CCn1c(=S)[nH]c2scc(-c3ccc(C)o3)c2c1=O`: the activity increase over dofetilide control, less the hit threshold is 72% (active).

In the case of `CN(C(=O)CCc1ccccc1)c1nnc(-c2ccncc2)s1`, the activity increase over dofetilide control, less the hit threshold is -24%.

As to `CCCNC(=O)N1CCN(S(=O)(=O)c2ccc(C)cc2)CC1`, the activity increase over dofetilide control, less the hit threshold was -16%.

`O=c1cc(-c2ccccc2)cc(-c2ccccc2)n1O`: the activity increase over dofetilide control, less the hit threshold is 22% (active).

Turning to `CCOc1ccc(Nc2ccc([N+](=O)[O-])c3nonc23)cc1`, the activity increase over dofetilide control, less the hit threshold was -6%.

Consider `Cn1c(CNC(=O)c2ccccc2F)nnc1SCc1nc2ccccc2c(=O)[nH]1`, for which the activity increase over dofetilide control, less the hit threshold was -9%.

For `O=C(COc1ccc2c3c(c(=O)oc2c1)CCC3)N[C@@H](Cc1ccccc1)C(=O)O`, the activity increase over dofetilide control, less the hit threshold was 9% (active).

For the compound `Cn1ncc2c(NNC(=O)c3ccc(O)cc3)ncnc21`, the activity increase over dofetilide control, less the hit threshold is -15%.

Consider `Cc1[nH]c(-c2ccccn2)nc(=S)c1Cl`, for which the activity increase over dofetilide control, less the hit threshold is 61% (active).

For the compound `CN(C)c1ccc(C(CNS(=O)(=O)c2ccc([N+](=O)[O-])cc2)N2CCCC2)cc1` (stereo not given), the activity increase over dofetilide control, less the hit threshold is -24%.

Take `N#C/C(=N\Nc1ccccc1F)c1nc(-c2ccccc2)cs1`: the activity increase over dofetilide control, less the hit threshold was -14%.

`NNC(=O)CNc1ccccc1Cl`: the activity increase over dofetilide control, less the hit threshold is -9%.

As to `CCOC(=O)c1c(C=O)c(C)n(Cc2ccccc2)c1C`, the activity increase over dofetilide control, less the hit threshold was -5%.

On to `Cc1ccc([N+](=O)[O-])c2c1C(N1CC(C)OC(C)C1)C(C)(C)O2` (stereo not given), for which the activity increase over dofetilide control, less the hit threshold is -24%.

Regarding `S=c1nc(-c2ccc(Br)cc2)[nH]c2ccccc12`, the activity increase over dofetilide control, less the hit threshold is 50% (active).

With `COCCn1nnnc1C(c1ccc(C(F)(F)F)cc1)N1CCOCC1` (stereo not given), the activity increase over dofetilide control, less the hit threshold is -20%.

Regarding `CCCn1nnnc1SCC(=O)Nc1nnc(CC)s1`, the activity increase over dofetilide control, less the hit threshold is -6%.

Turning to `CCOC(=O)C1=C(Cc2ccc(C)cc2)C(=O)c2ccccc2C1=O`, the activity increase over dofetilide control, less the hit threshold is 17% (active).

For `O=C(NC(=S)N(CCc1ccccc1)CCc1ccccc1)c1ccco1`, the activity increase over dofetilide control, less the hit threshold is 53% (active).

`Cc1ccc(C(=O)CC(=O)c2ccc(C)cc2O)cc1`: the activity increase over dofetilide control, less the hit threshold is -1%.

In the case of `COc1ccc(-c2cn3nc(SCC(=O)NC4CCCCC4)ccc3n2)cc1`, the activity increase over dofetilide control, less the hit threshold was -2%.

As for `CCN1CCN(CC(=O)c2ccc(OC)cc2)CC1`, the activity increase over dofetilide control, less the hit threshold is -17%.

With `C/C=C(\C)CN1CCN(c2cccc(C)c2C)CC1`, the activity increase over dofetilide control, less the hit threshold is -24%.

Take `Cc1cc(=O)[nH]c(SCC(=O)Nc2ccccc2C#N)c1C#N`: the activity increase over dofetilide control, less the hit threshold was -4%.

`Cc1ccc2c(c1)c1c(n2CC(O)Cn2nc(C)c(Br)c2C)CCCC1` (stereo not given): the activity increase over dofetilide control, less the hit threshold is -8%.

Consider `Cc1cc(N2CCN(C)CC2)nc(N2CCOCC2)n1`, for which the activity increase over dofetilide control, less the hit threshold is -6%.

On to `CN(C)S(=O)(=O)c1cc(NC2CC(=O)N(c3ccc(F)cc3)C2=O)ccc1Cl` (stereo not given), for which the activity increase over dofetilide control, less the hit threshold is -2%.

With `Cc1ccccc1NC(=O)CN1C(=O)S/C(=C\c2ccc(-c3cc(C(=O)O)ccc3C)o2)C1=O`, the activity increase over dofetilide control, less the hit threshold was -3%.

In the case of `COCCn1c(SCC(=O)Nc2cc(C)cc(C)c2)nc2ccccc2c1=O`, the activity increase over dofetilide control, less the hit threshold was -9%.

Turning to `O=C(NCc1ccco1)C1CCN(C(=O)Cc2ccccc2)CC1`, the activity increase over dofetilide control, less the hit threshold is -7%.

Take `CC1=CN2C(=N)/C(=C/c3ccc(Sc4ccc(Cl)cc4)o3)C(=O)N=C2S1`: the activity increase over dofetilide control, less the hit threshold is -2%.

With `O=c1oc2ccccc2c2c1nc(C(F)(F)F)n2-c1ccccc1`, the activity increase over dofetilide control, less the hit threshold was -20%.

Turning to `Cc1ccc(C(=O)Nc2nc3ccccc3c(=O)s2)cc1`, the activity increase over dofetilide control, less the hit threshold is 53% (active).

As to `O=C(CN1C(=O)CSCC1=O)Nc1ccc2c(c1)OCO2`, the activity increase over dofetilide control, less the hit threshold is -6%.
